Compounds with a hit are over-represented: about 18% of the library has one in this group of screens.
DT40 TDP1 CPT = qHTS for Inhibitors of human tyrosyl-DNA phosphodiesterase 1 (TDP1): qHTS in cells in presence of CPT | chicken DT40 Tdp1-/-;hTDP1 cells + 20 nM CPT, ATP luminescence, 48 h | Potency, µM (titrated, usually from 46.2 µM), inactives show top-dose activity change, negative = growth inhibition, most hits filed as inhibitors | 420,000 tested, 12% active | AID 686979, 2013; note: potency is the fitted concentration of half-maximal effect; nearly all actives have a fitted effect of over 55% in size
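Chicken DT40 Tdp1-/- cells complemented with human TDP1, 400 cells/well, exposed to compounds plus 20 nM camptothecin for at least 48 h at 37 C; viability read as ATP content by CellTiter-Glo luminescence.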
TDP1 cell noCPT = qHTS for Inhibitors of human tyrosyl-DNA phosphodiesterase 1 (TDP1): qHTS in cells in absence of CPT; DT40 Tdp1-/- hTDP1 cells, no CPT, ATP luminescence, 48 h; Potency, µM (doses to about 46.2 µM), for inactives: at the top dose activity change, negative = growth inhibition, hits mostly inhibitors; 420,000 tested, 15% active; note: potency is the fitted concentration of half-maximal effect; nearly all actives have a fitted effect of over 55% in size
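Seeded 400 DT40-hTDP1 cells/well (vehicle DMSO, no 20 nM CPT); pinned compounds; ≥48 hr at 37 °C; CellTiter-Glo luminescence as viability measure.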
IL-1B inflam inh = qHTS for Inhibitors of Inflammasome Signaling: IL-1-beta AlphaLISA Primary Screen; THP-1 LPS/ATP IL-1B secretion, AlphaLISA, 16 h; active compounds read low; activity change, % at 57.5 µM; 360,000 tested, 4.7% active; AID 743279, 2014; in the data active = activity change below about -50%; inconclusive = mostly about -30% to -49%
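THP-1 cells pretreated 1 hr with compounds (up to 57.5 uM final), then stimulated with LPS (250 ng/mL final) plus ATP (1.25 mM final); secreted IL-1B measured by AlphaLISA after 16 hr, decreased signal indicating inhibition.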
Six1-Eya2 inh = qHTS Assay for Inhibitors of the Six1/Eya2 Interaction; Homeobox protein SIX1 (Homo sapiens) + Protein phosphatase EYA2 (Homo sapiens), …; AlphaScreen GST-Six1/His-Eya2 binding, biochemical; active compounds read low; activity change, % (concentration not given with the values); 360,000 tested, 0.56% active; in the data active = activity change below about -65%; inconclusive = mostly about -30% to -63%
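AlphaScreen with GST-Six1 and His-Eya2 (5X mix: 250 nM and 500 nM), glutathione donor and nickel acceptor beads; buffer 50 mM Tris pH 8.0, 300 mM NaCl, 1 mM TCEP; 1 h at 37 C in the dark.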
CtBP-E1A inh = qHTS Assay for Inhibitors of the CtBP/E1A Interaction; AlphaScreen GST-E1A/His-CtBP binding, 1536-well; active compounds read low; 340,000 tested, 0.49% active; AID 651724, 2012; activity change, % (no concentration beside the values); in the data active = activity change below about -65%; inconclusive = mostly about -30% to -63%
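Protein mix (5X: 125 nM each GST-E1A, His-CtBP) was incubated with pinned compound 2 h at 37 deg C in dark, in 50 mM Tris pH 8.0 buffer with 300 mM NaCl. Glutathione donor and nickel acceptor beads followed; AlphaScreen signal read after 1 h.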
TDP1 inh = qHTS Assay for Inhibitors of Tyrosyl-DNA Phosphodiesterase (TDP1) | Tyrosyl-DNA phosphodiesterase 1 (Homo sapiens), Q9NUW8 | recombinant TDP1, AlphaScreen DNA substrate cleavage | Potency, µM (highest dose often 130 µM), without a hit: top-dose activity change, negative = inhibition, usual class: inhibitors | 350,000 tested, 0.28% active | AID 485290, 2010; note: potency is the fitted concentration of half-maximal effect; nearly all actives have a fitted effect of over 40% in size
Target sequence (Q9NUW8 whole entry, looked up): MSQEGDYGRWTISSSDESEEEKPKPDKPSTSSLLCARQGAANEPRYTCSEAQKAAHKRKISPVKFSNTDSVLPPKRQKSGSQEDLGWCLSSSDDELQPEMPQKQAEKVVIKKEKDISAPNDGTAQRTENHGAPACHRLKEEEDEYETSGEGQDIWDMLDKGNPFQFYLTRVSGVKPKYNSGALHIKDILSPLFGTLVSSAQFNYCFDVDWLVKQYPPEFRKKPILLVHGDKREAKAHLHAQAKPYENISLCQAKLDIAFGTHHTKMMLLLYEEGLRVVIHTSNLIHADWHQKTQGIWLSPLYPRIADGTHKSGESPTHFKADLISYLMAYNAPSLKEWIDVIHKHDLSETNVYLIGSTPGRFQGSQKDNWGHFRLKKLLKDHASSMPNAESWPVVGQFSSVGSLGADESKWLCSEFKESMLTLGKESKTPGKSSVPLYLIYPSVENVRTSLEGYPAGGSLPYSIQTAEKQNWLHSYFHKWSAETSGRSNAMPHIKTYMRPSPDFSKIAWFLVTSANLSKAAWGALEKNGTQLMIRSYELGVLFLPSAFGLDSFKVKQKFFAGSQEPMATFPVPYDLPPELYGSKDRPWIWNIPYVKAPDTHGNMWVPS
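E. coli-derived human Tdp1, 1 nM final. Cpd preinc 15 min RT; substrate 15 nM final, 5 min RT; AS bead mix 10 ug/ml final, 10 min RT. Signal loss = tyrosine-FITC cleavage. No-enzyme wells = max signal.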
* hit, by the source's call; ? = inconclusive; / = not tested or not shown; ! = not active in a repeat; [ ] = remark or other dose. Unless noted, calls come from the whole dose curve; as a rule, active = well fitted curve in the direction sought with a large enough effect; inconclusive = small, poorly fitted or top-dose-only effect, or another doubt; inactive = no such curve, though single readings can be large; an effect the other way counts as inactive or inconclusive. % is set by controls: 0 for no effect and ±100 for the full control effect.

SMILES | DT40 TDP1 CPT | TDP1 cell noCPT | IL-1B inflam inh | Six1-Eya2 inh | CtBP-E1A inh | TDP1 inh
O=C(c1ccc(S(=O)(=O)N2CCOCC2)cc1)N(c1ccccn1)C1CCCCC1 | ? | ? | 10 | 19 | 3 | /
O=C1C(=O)N(CCCn2ccnc2)C(c2ccc(Cl)cc2)/C1=C(\O)c1ccc2c(c1)OCCO2 (stereo unspecified) | 2% | 4% | -2 | -15 | / | 7%
COc1ccc(CCN2C(=O)c3[nH]nc(-c4ccccc4O)c3C2c2ccc(O)c(OC)c2)cc1 (stereo unspecified) | ? | ? | / | / | / | 9%
CCCCCCCCN1[C@@H](CC(C)=O)c2ccc(/C=C/C(C)=O)cc2S1(=O)=O | 4µM* | 5.6µM* | / | / | / | /
Cc1cc(C)c2cc(C(=O)N3CCC(C(=O)c4ccc(F)cc4)CC3)[nH]c2c1 | ? | 21µM* | ? | -3 | -4 | 5%
NCCNS(=O)(=O)c1cccc2c(Cl)cccc12 | 27µM* | 27µM* | / | / | / | 4%
CCOc1ccc(NCc2nnc(SCC(=O)Nc3nc(-c4ccccc4)cs3)n2-c2ccccc2)cc1 | ? | 23µM* | -14 | 3 | 1 | 4%
CCCCCCSc1cc(-c2nc3ccc(C)cn3c2NCc2ccccc2)ccc1OC | 23µM* | 9.2µM* | -51*! | 0 | -11 | 1%
CN1CCN(c2ncnc3c2cnn3-c2cccc(Cl)c2)CC1 | 16µM* | 16µM* | / | / | / | 0%
CCc1cc(=O)oc2cc(C)cc(OC(C)C(=O)NC(Cc3c[nH]c4ccc(O)cc34)C(=O)O)c12 (stereo unspecified) | -9% | -2% | 12 | -4 | -8 | /
CCN(CC)c1ccc(C(=O)NCc2ccc3c(c2)CCN3C(C)=O)cc1 | -3% | -21% | / | / | / | 7%
Cc1cccc(-n2cnc3c(sc4nc(N5CCOCC5)c5c(c43)CCCC5)c2=O)c1 | ? | 21µM* | ? | -5 | -1 | 0%
Cn1c(=O)oc2cc(S(=O)(=O)N3CCC(C(=O)NCc4ccccc4)CC3)ccc21 | -22% | 1% | -14 | 4 | -21 | 6%
CC(C)N(Cc1nccn1C)C(=O)CC1C(=O)NCCN1Cc1ccccc1C(F)(F)F (stereo unspecified) | -2% | -6% | 11 | 7 | 21 | 4%
CN(C(=O)c1ccccc1C(=O)OCC(=O)NCc1ccccc1)C1CCCCC1 | -10% | ? | -12 | 12 | / | 3%
Cc1cc(C)c(OCCOCCN(C)C)c(Br)c1 | -1% | ? | 0 | 5 | 1 | 6%
COCCCNC(=S)NC(=O)c1ccc(C)cc1 | 0% | 18µM* | 0 | -4 | 4 | 7%
O=C(CCN1C(=O)/C(=C/c2ccccc2Cl)SC1=S)N1CCOCC1 | 5.2µM* | 3.7µM* | -112* | -1 | -2 | 2%
CN(CC(=O)NCCN1CCN(c2ccccc2)CC1)S(=O)(=O)c1ccc2c(c1)CCC(=O)N2 | ? | ? | 16 | 0 | 3 | 8%
CC(C)(C)n1nnnc1C(c1cc2ccccc2o1)N1CCN(C(=O)OCc2ccccc2)CC1 (stereo unspecified) | ? | 18µM* | -21 | -9 | -2 | /
CCOC(=O)CN1NC2(CCC(C)CC2)NC1=S (stereo unspecified) | -6% | 12% | -5 | 4 | 1 | 12%
Cc1ccc(CNC(=O)CCCN2C(=O)COc3ccc(C)cc32)cc1 | ? | ? | / | / | / | 0%
COc1ccc(-c2nc(CCNC(=O)c3cc(OC)c(OC)c(OC)c3)cs2)cc1 | 13µM* | 13µM* | / | / | / | -1%
COc1ccc(-c2c(C)nc3c(-c4ccccn4)cnn3c2N)cc1 | ? | 18µM* | -28 | -17 | -1 | /
O=C1C(c2ccccc2)=[N+]([O-])c2ccccc21 | 5.2µM* | 4.1µM* | -88* | 7 | 2 | 11%
SMILES | DT40 TDP1 CPT | TDP1 cell noCPT | IL-1B inflam inh | Six1-Eya2 inh | CtBP-E1A inh | TDP1 inh
Cc1oc(-c2ccccc2NC(=O)c2ccccc2)nc1CNC(=O)c1c(-c2ccccc2)noc1C | 0%[9.04 µM] | -12% | / | / | / | /
CCOC(=O)c1ccccc1NC(=O)Nc1ccc(OC)c(OC)c1 | -24% | 7% | -67* | 26 | 46 | 1%
CCc1nc(SCC(=O)O)c(C#N)cc1C | 4% | 3% | 14 | 4 | 2 | 6%
N/C(=N\OC(=O)c1cccc(Cn2cc(C(F)(F)F)ccc2=O)c1)c1ccc(Cl)cc1 | ? | 21µM* | ? | -2 | -1 | 3%
COc1cccc(CNc2nc3cc(-c4ccccc4CO)sc3c(=O)n2C)c1 | 18µM* | ? | -10 | -1 | -7 | /
CCOC(=O)c1ccc(N2C(=O)CC(N(C)CCc3ccc(OC)c(OC)c3)C2=O)cc1 (stereo unspecified) | 16µM* | ? | 4 | 3 | 0 | 8%
CCc1cccc(NS(=O)(=O)c2ccc3c(c2)NC(=O)C(C)S3)c1 (stereo unspecified) | 21µM* | ? | -10 | -1 | -3 | 2%
CCS(=O)(=O)Nc1ccc(Cc2ccncc2)cc1 | -18% | -27% | 27 | 7 | 10 | -5%
CCOC(=O)c1ccccc1NS(=O)(=O)c1ccc(N2CCCCS2(=O)=O)cc1 | 23µM* | 16µM* | / | / | / | 4%
C=CCC[C@H](Cc1ccc(F)cc1)C(=O)OC[C@@H](C)NC(=O)[C@@H](CC=C)CC(=O)N[C@@H](CO)Cc1ccccc1 | ? | 15µM* | -11 | 2 | 4 | 0%
Nc1nc(N(Cc2ccccc2)Cc2ccccc2)nc(C(F)(F)F)n1 | -31% | -22% | -7 | 3 | -12 | -4%
Cc1cc(N2CCN(c3ccccc3F)CC2)nc2cc(O)ccc12 | ? | ? | -7 | 0 | -3 | 5%
Cc1ccc(CNC(=O)CSc2n[nH]c(-c3ccc(F)cc3)n2)cc1 | ? | 16µM* | / | / | / | 3%
Cc1[nH]c2ccccc2c1C=NNC(=O)c1cc(-c2cccnc2)nc2ccccc12 | 13µM* | 7.3µM* | 22 | -14 | -13 | 4%
O=C(Nc1c2c(nc3ccccc13)CCCC2)c1ccccc1Cl | 16% | -8% | 49 | -2 | 4 | -2%
Cc1noc(C)c1S(=O)(=O)N(CC(=O)NCc1ccc(F)cc1)c1ccc(C(C)C)cc1 | ? | ? | -11 | 2 | 4 | 4%
CCOC(=O)C1CCN(C(c2cc(OC)c(OC)c(OC)c2)c2sc3nc(C)nn3c2O)CC1 (stereo unspecified) | ? | -29% | -11 | 9 | 24 | 0%
O=C(/C=C/c1ccccc1[N+](=O)[O-])N1CCc2ccccc2C1 | ? | 16µM* | -53* | 1 | 2 | /
CC(=O)C1CCC2C3CC=C4CC(O)CC[C@@]4(C)C3CC[C@]12C (stereo partly specified) | 2% | -5% | / | / | / | 5%
